According to paper PMC12136788:
In all, about 5,800 sequences were measured (“enrichment r”: median about 0.68, highest 2% from about 11 on). Not all results are given here.

T1: UNK ZnF1-6 (called full-length) (human, UniProt Q9C0B0 30-357)
T1 sequence: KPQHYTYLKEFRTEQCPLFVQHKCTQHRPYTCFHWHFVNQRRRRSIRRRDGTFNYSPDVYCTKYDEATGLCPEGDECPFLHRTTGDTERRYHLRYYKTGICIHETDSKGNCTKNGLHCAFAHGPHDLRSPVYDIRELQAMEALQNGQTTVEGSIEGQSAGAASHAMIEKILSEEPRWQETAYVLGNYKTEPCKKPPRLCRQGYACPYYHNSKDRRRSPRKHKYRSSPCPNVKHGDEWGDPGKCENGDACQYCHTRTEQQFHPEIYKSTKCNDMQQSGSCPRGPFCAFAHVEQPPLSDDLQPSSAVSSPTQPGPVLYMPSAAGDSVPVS

B1: chr6:158785413:158785514:-|CDS|ENSG00000092820|msi1|FALSE|unique (ssRNA)
RNA: GGGAGUUCUACAGUCCGACGAUCGAGCUCAUCCAGGACAUCACCCAGAAACUUUUCUUCCUCCAAGUGAAGGAAGGAAUCCUUAGCGAUGAGAUCUACUGCCCCCCUGAGACUGCCGUGCUCUUGGGGUCCUACGCUGUGCAGCAACAGAGGAUUGAGCAUCA
B2: chr10:113876644:113876745:+|CDS|ENSG00000196865|msi1|total|mutant (ssRNA)
RNA: GGGAGUUCUACAGUCCGACGAUCGGUUAAUGAUGCAGAUGCCAGCCUUUGGCAAGAACCCGAAGUUUCCUGCUGGCCAACUCCCGUCAUACUUGGACCUCGUGGAAACAUGUUGUUUUCUUUGAUUGGAGAGGGACACAAAGACAACAGAGGAUUGAGCAUCA
B3: chr1:212686416:212686790:-|three_prime_utr|ENSG00000123685|control|control|control (ssRNA)
RNA: GGGAGUUCUACAGUCCGACGAUCUUGUGCAGAUCCAGCAUGGAGGCCACCCUCAGGAGUGACUUCUCAUCCACCCUGGCAGCUAGUAGGUUCUGCUGUUAUGCAGAGCCAUUUCCUCUAGAAUUUGGAUAAUAAAGAUGCUUACAACAGAGGAUUGAGCAUCA
B4: ENSG00000184117:stop:overlap|stop_codon|ENSG00000184117|stop_codon|NA|stop_codon (ssRNA)
RNA: GGGAGUUCUACAGUCCGACGAUCUGGGCAACUGGAACACGUGGUAUGGGGAGCAGGACCAGGCAGGUCAUUCCUGGUUUUGGUAGAUUUCUAUCCAUACAGUACUUUUGCCAUUUCCUUUGGGAAAAAGACCUUUAAACCAUACAACAGAGGAUUGAGCAUCA
B5: chr20:32237940:32238012:+|3pUTR|ENSG00000101346|msi1_unk|total|mutant (ssRNA)
RNA: GGGAGUUCUACAGUCCGACGAUCUUUCAAAGAUACAAAUAUUUACACCGUUUUAAUCAUGUAAUAUAUACAAUUUAAUGUCCCCGUGUUUUACUUAACCGUGUAUCAUGUUUUCCCUGUUGGUAUGCCGCCUGGAUAAAUGCUCAACAGAGGAUUGAGCAUCA
B6: chr4:152882748:152882856:+|CDS|ENSG00000164144|unk|FALSE|unique (ssRNA)
RNA: GGGAGUUCUACAGUCCGACGAUCCAGAAACUGCUGGCUAAAAAUGGAGAGACUCUUCUUGGGGCCAUUAAUUUUUUCAUUGCUAGUGUGAACACUUUGGUGAAUAAAACCAUUGAAGAUACAUUAAUGACUGUGAAACAGUAUCAACAGAGGAUUGAGCAUCA
B7: chrX:13662881:13662996:+|CDS|ENSG00000176896|unk|total|mutant (ssRNA)
RNA: GGGAGUUCUACAGUCCGACGAUCUCGAAUUCUCUGUCUUCCCAAGACGUUGCAAAACUCAGUGAAAUGAUUGUGCCUGAAAACCGAGCCAUUCAAUUGAAACCUAAGGAAGAGCAUUUUGGGGAUGGUGACCCUGAAUCCACUCAACAGAGGAUUGAGCAUCA
B8: chr10:116672031:116672132:-|3pUTR|ENSG00000165868|msi1|total|mutant (ssRNA)
RNA: GGGAGUUCUACAGUCCGACGAUCCCUUUCCUGCCUUGCAUUAAUGCUAUCUCCCUGUGUACUGUUUCUCUUAAAUGAGCAGACCGAAAUCUGCAGUGUUGGCAGACCGGUGAUGGAGAGGAUGAUAAUUUUAUCUUCUGGCCACAACAGAGGAUUGAGCAUCA
B9: chr2:121605696:121605828:-|CDS|ENSG00000074054|unk|FALSE|unique (ssRNA)
RNA: GGGAGUUCUACAGUCCGACGAUCGAUAGACUAUUUCUCAGACAAACAGAAGUCUGCUGACCUUGAGCAUGACCAGACCAUGUUAGAUAAACUUGUGGAUGGACUUGCUACCUCUUGGGUGAACUCUAGCAAUUACAAGGUAAGCAACAGAGGAUUGAGCAUCA
B10: chr17:64498535:64498649:-|3pUTR|ENSG00000108654|unk|FALSE|unique (ssRNA)
RNA: GGGAGUUCUACAGUCCGACGAUCUUAAACUGAGGCUUUAAUUGAUGUUAAUGCCUUAUGUCAAAUGUAAAGUUAGAAUUUGCUAGGGCUGGGAUAGGGAGUGAUAUUUCUAGGACUUAGACAUUGAAAACUAAUUCAGCCUGUCAACAGAGGAUUGAGCAUCA
B11: ENSG00000124766:be:win_2101|3pUTR|ENSG00000124766|bound_else_gene|NA|bound_elsewhere_windowed (ssRNA)
RNA: GGGAGUUCUACAGUCCGACGAUCUGCCCCCUCUGCAGCCGGAGGAGGAGAUGUUGAGGGGAGGAGGCCAGCCAGUGUGACCGGCGCUAGGAAAUGACCCGAGAACCCCGUUGGAAGCGCAGCAGCGGGAGCUAGGGGCGGGGGCAACAGAGGAUUGAGCAUCA
B12: chr4:75812186:75812332:+|CDS|ENSG00000138768|unk|total|mutant (ssRNA)
RNA: GGGAGUUCUACAGUCCGACGAUCAGAGCAGCUGGAUUCAUCUAACCGUACCAUUGCCAUUUUACAAACUGAGAAAGACAAACCCGAGUUGGAAAUUACAGAUUCUAAAAAAGAACAAGAUGAUCUCUUGGUGCUCUUGGCCGACAACAGAGGAUUGAGCAUCA
B13: ENSG00000198589:be:win_7451|CDS|ENSG00000198589|bound_else_gene|NA|bound_elsewhere_windowed (ssRNA)
RNA: GGGAGUUCUACAGUCCGACGAUCUGAGUCCAUUGAUGUUCACAGACAAAGCCCAGCAGGAUGUUAUCAUGGUCCUCAAGUUUCCCUCCAACUCCCCUGUUACUCACGUGGCAGCCAACACCCAGCCUGGUUUGGCAACUCCCGCAACAGAGGAUUGAGCAUCA
B14: chr4:75597091:75597192:-|CDS|ENSG00000138769|unk|total|mutant (ssRNA)
RNA: GGGAGUUCUACAGUCCGACGAUCUAUAAACUAUUUAAAAUAAAAGGCUCAAAAAUUGAUGGAGAAAAAGCUGAAAAAGGCAACCGAGCUUCAAAUGCCAGCUGUCUCCAUGACAGCCGGACAAGCCACAACAAAACCGUGCCUCAACAGAGGAUUGAGCAUCA

Each binder was assayed against T1, UNK ZnF1-6 (called full-length) (assay: nsRBNS (natural sequence RNA bind-n-seq); RBNS binding buffer (assumed for nsRBNS): 25 mM Tris pH 7.5, 150 mM KCl, 3 mM MgCl2, 0.01% Triton X-100, 500 ug/ml BSA, 20 U/ml SUPERase-In, 4 C; UNK is unkempt and MSI1 is Musashi-1; names of the RNAs are library labels; protein concentration not given here; high values mean tight binding).
Work on B1 yielded a binding signal of 0.521 enrichment R. B2 showed a binding signal of 0.577 enrichment R. B3 showed a binding signal of 0.63 enrichment R. B4 showed a binding signal of 0.898 enrichment R. With B5 the binding signal was 0.548 enrichment R. For B6, the binding signal was 0.365 enrichment R. Work on B7 yielded a binding signal of 0.441 enrichment R. Binder B8 has a binding signal of 0.548 enrichment R. In the case of B9, the binding signal is reported as 0.726 enrichment R. Binder B10 has a binding signal of 0.878 enrichment R. For B11, the binding signal was 1.41 enrichment R. B12 was tested, and the binding signal was 0.434 enrichment R. For B13, the binding signal was 0.743 enrichment R. With B14 the binding signal was 0.872 enrichment R.
